# PubChem BioAssay (NCI)
# “And” between values parts separate entries of the source, which are not always exact repeats. Equal values may be shown once. The panel holds about 79,000 compounds, 15% with a hit somewhere; the sample as a whole holds those more often. The source made the active and inactive calls. No stated cut-off is given here; in the data, active means growth inhibition above about 70%; inactive means the rest.
# Assay: NCI Yeast Anticancer Drug Screen. Data for the sgs1 mgt1 strain (AID 161);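 further: 0% = growth of cultures given vehicle only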
# Details: S. cerevisiae sgs1 mgt1 strain, active compounds read high
# Procedure: Growth inhibition of yeast strains with defined genetic alterations is measured as a screen for potential anti-cancer activity. Selected strains with alterations in DNA damage repair or cell cycle control were exposed to compounds and growth inhibition was measured relative to vehicle treated controls. The strain used in this assay is sgs1 mgt1
# [1] = at 5.0 µM (retest, dose inferred, filed as 0.5)
# [2] = at 50.0 µM (retest, dose inferred, filed as 5.0)
Structure (SMILES),growth inhibition [1],growth inhibition [2],growth inhibition (at 50.0 µM)
CCCCCC[C@@H](O)C/C=C\CCCCCCCC(=O)OCCOC,-6% (inactive),24% (inactive),4.2% (inactive)
O=[N+]([O-])/C(=C/c1ccccc1)c1ccccc1,99% (active),97% (active),99.7% (active)
CC(C)(C)C(=O)CC(c1ccccc1)c1ccccc1,5% (inactive),30% (inactive),–
O=[N+]([O-])c1cc(-c2ccccc2)c(O)c([N+](=O)[O-])c1,27% (inactive),71% (active),85.8% (active)
CCOC(=O)COc1cc(-c2ccccc2F)nc2cc3c(cc12)OCO3,-16% (inactive),-9% (inactive),47.2% (inactive)
O=C1C=CC2C3C(=O)N(c4ccccc4)C(=O)C3C1N2Cc1ccccc1 (stereo not given),50% (inactive),70% (active),69.2% (inactive)
Cc1cccc(N=NC(C#N)C#N)c1,24% (inactive),95% (active),–
CN(C)c1ccc(C(=C2C=CC(=[N+](C)C)C=C2)c2ccc(N(C)C)cc2)cc1,99% (active),95% (active),94.8% (active)
CC(=O)Nc1ccc(C(=O)CCl)cc1,98% (active),99% (active),99% (active)
CCCCCC/C=C1\CCC(CN2CCCC2)C1=O (stereo not given),59% (inactive),96% (active),90.4% (active)
COC1CC(C)C(OC)c2cc(O)cc(c2O)NC(=O)/C(C)=C/C=C\C(C)C(OC(N)=O)/C(C)=C\C(C)C1OC (stereo not given),97% (active),98% (active),91.3% (active)
C=COC(=O)c1ccccc1C(=O)OCCCC,5% (inactive),37% (inactive),–
CC1OC(OC2C(OC3CCC4(C)C(CCC5(C)C4CC=C4C6CC(C)(C)CCC6(C(=O)O)CCC45C)C3(C)CO)OCC(O)C2O)C(O)C(O)C1O (stereo not given),95% (active),99% (active),90.3% (active)
CC(=O)OC1COC(N2CCc3ccccc32)C(OC(C)=O)C1OC(C)=O (stereo not given),–,–,-33% (inactive) and -34.4% (inactive)
OCC1OCOC2C(CO)OCOC12 (stereo not given),–,–,-9.95% (inactive) and 15.6% (inactive)
COC1C(O)C(O)C(O)C(O)C1O (stereo not given),–,–,-0.35% (inactive) and -18.1% (inactive)
O=c1c(I)c[nH]cc1I,–,–,-24.1% (inactive) and 4.45% (inactive)
